Data taken from PubChem BioAssay AID1159580 (chemical genetic matrix, 2015).
Where “and” joins values, the source holds several entries; their conditions need not be identical. Equal values may be shown once. The campaign covered roughly 5,500 compounds. About 2,000 (36%) were called active. About 18% were inconclusive and are not listed. Rule as the data show it: active = normalized growth mostly below about 0.91 (no sharp cut-off); inconclusive = no clear call, values can overlap the other calls; inactive = mostly above about 0.92. The list shows a part of the results.

Assay: chemical genetic growth profiling, strain panel (AID 1159580);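 also: tested at 20 µM; growth read once vehicle control cultures reached saturation at 30 °C; 1 = growth at the plate median or of vehicle wells; lower values mean less growth of the strain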
Settings: growth OD

Measured: normalized growth

COc1ccc2c(c1)c(CC(=O)O)c(C)n2C(=O)c1ccc(Cl)cc1
active: S. cerevisiae deletion strains, locus YLR221C, strain rsa3, hits give low values 0.874 | S. cerevisiae deletion strains, locus YLR320W, strain mms22, hits give low values 0.819 | S. cerevisiae deletion strains, locus YML120C, strain ndi1, hits give low values 0.874 | S. cerevisiae deletion strains, locus YNL322C, strain KRE1 (second series), hits give low values 0.64
inactive: S. cerevisiae deletion strains, locus YJR075W, strain HOC1, hits give low values 1 | S. cerevisiae deletion strains, locus YKL009W, strain mrt4, hits give low values 0.998 | S. cerevisiae deletion strains, locus YKL068W, hits give low values 0.959 | S. cerevisiae deletion strains, locus YKL085W, strain MDH1 (second series), hits give low values 0.955 | S. cerevisiae deletion strains, locus YKL085W, strain MDH1, hits give low values 0.955 | S. cerevisiae deletion strains, locus YKL160W, strain elf1, hits give low values 0.98 | S. cerevisiae deletion strains, locus YKL190W, strain CNB1, hits give low values 1.01 | S. cerevisiae deletion strains, locus YKR001C, strain vps1, hits give low values 0.993 | S. cerevisiae deletion strains, locus YKR026C, strain gcn3, hits give low values 0.983 | S. cerevisiae deletion strains, locus YKR091W, strain srl3, hits give low values 0.984 | S. cerevisiae deletion strains, locus YLL001W, strain dnm1, hits give low values 0.938 | S. cerevisiae deletion strains, locus YLL026W, hits give low values 0.988 | S. cerevisiae deletion strains, locus YLL041C, strain sdh2, hits give low values 0.986 | S. cerevisiae deletion strains, locus YLR027C, strain aat2, hits give low values 0.98 | S. cerevisiae deletion strains, locus YLR039C, strain RIC1, hits give low values 1.17 | S. cerevisiae deletion strains, locus YLR058C, strain SHM2, hits give low values 1.02 | S. cerevisiae deletion strains, locus YLR102C, strain apc9, hits give low values 0.975 | S. cerevisiae deletion strains, locus YLR113W, strain HOG1, hits give low values 0.874 | S. cerevisiae deletion strains, locus YLR258W, strain gsy2, hits give low values 0.978 | S. cerevisiae deletion strains, locus YLR262C, strain YPT6 (second series), hits give low values 0.912 | S. cerevisiae deletion strains, locus YLR262C, strain YPT6, hits give low values 1.03 | S. cerevisiae deletion strains, locus YLR268W, strain sec22, hits give low values 0.993 | S. cerevisiae deletion strains, locus YLR330W, strain CHS5, hits give low values 0.995 | S. cerevisiae deletion strains, locus YLR342W, strain FKS1 (second series), hits give low values 1.01 | S. cerevisiae deletion strains, locus YLR342W, strain FKS1, hits give low values 0.971 | S. cerevisiae deletion strains, locus YLR357W, strain rsc2, hits give low values 0.973 | S. cerevisiae deletion strains, locus YLR370C, strain arc18, hits give low values 0.943 | S. cerevisiae deletion strains, locus YLR371W, strain rom2, hits give low values 0.987 | S. cerevisiae deletion strains, locus YLR384C, strain iki3, hits give low values 0.986 | S. cerevisiae deletion strains, locus YLR418C, strain cdc73, hits give low values 0.966 | S. cerevisiae deletion strains, locus YML016C, strain PPZ1, hits give low values 1.01 | S. cerevisiae deletion strains, locus YML032C, strain rad52, hits give low values 0.999 | S. cerevisiae deletion strains, locus YML124C, strain tub3, hits give low values 0.981 | S. cerevisiae deletion strains, locus YMR058W, strain fet3, hits give low values 0.975 | S. cerevisiae deletion strains, locus YMR078C, strain ctf18, hits give low values 0.973 | S. cerevisiae deletion strains, locus YMR125W, strain sto1, hits give low values 0.975 | S. cerevisiae deletion strains, locus YMR129W, hits give low values 0.987 | S. cerevisiae deletion strains, locus YMR205C, strain PFK2, hits give low values 0.982 | S. cerevisiae deletion strains, locus YMR223W, strain ubp8, hits give low values 0.976 | S. cerevisiae deletion strains, locus YMR231W, strain pep5, hits give low values 0.988 | S. cerevisiae deletion strains, locus YMR263W, strain SAP30, hits give low values 1 and 1.01 | S. cerevisiae deletion strains, locus YMR307W, strain GAS1, hits give low values 1.02 and 1 | S. cerevisiae deletion strains, locus YNL067W, strain RPL9B, hits give low values 1 | S. cerevisiae deletion strains, locus YNL071W, strain lat1, hits give low values 0.986 | S. cerevisiae deletion strains, locus YNL175C, strain NOP13, hits give low values 1 | S. cerevisiae deletion strains, locus YNL183C, strain NPR1, hits give low values 0.931 | S. cerevisiae deletion strains, locus YNL197C, strain WHI3, hits give low values 1 | S. cerevisiae deletion strains, locus YNL209W, strain ssb2, hits give low values 0.953 | S. cerevisiae deletion strains, locus YNL224C, strain SQS1, hits give low values 0.994 | S. cerevisiae deletion strains, locus YNL233W, strain BNI4, hits give low values 1.01 | S. cerevisiae deletion strains, locus YNL248C, strain rpa49, hits give low values 0.958 | S. cerevisiae deletion strains, locus YNL250W, strain rad50, hits give low values 0.947 | S. cerevisiae deletion strains, locus YNL271C, strain bni1, hits give low values 0.955 | S. cerevisiae deletion strains, locus YNL298W, strain CLA4, hits give low values 0.944 | S. cerevisiae deletion strains, locus YNL307C, strain MCK1, hits give low values 0.986 | S. cerevisiae deletion strains, locus YNL322C, strain KRE1, hits give low values 1 | S. cerevisiae deletion strains, locus YNR049C, strain mso1, hits give low values 0.984 | S. cerevisiae deletion strains, locus YNR052C, strain pop2, hits give low values 0.99 | S. cerevisiae deletion strains, locus YOL012C, strain htz1 2.03 | S. cerevisiae deletion strains, locus YOL147C, strain pex11, hits give low values 0.981 | S. cerevisiae deletion strains, locus YOR001W, strain rrp6, hits give low values 0.926 | S. cerevisiae deletion strains, locus YOR061W, strain CKA2, hits give low values 1.01 | S. cerevisiae deletion strains, locus YOR069W, strain VPS5, hits give low values 0.996 | S. cerevisiae deletion strains, locus YOR070C, strain gyp1, hits give low values 0.977 | S. cerevisiae deletion strains, locus YOR080W, strain dia2, hits give low values 0.989 | S. cerevisiae deletion strains, locus YOR083W, strain WHI5 (second series), hits give low values 1.01 | S. cerevisiae deletion strains, locus YOR083W, strain WHI5, hits give low values 0.942 | S. cerevisiae deletion strains, locus YOR106W, strain vam3, hits give low values 0.929 | S. cerevisiae deletion strains, locus YOR136W, strain idh2, hits give low values 1 | S. cerevisiae deletion strains, locus YOR144C, strain elg1, hits give low values 0.992 | S. cerevisiae deletion strains, locus YOR184W, strain ser1, hits give low values 0.988 | S. cerevisiae deletion strains, locus YOR231W, strain MKK1, hits give low values 0.953 | S. cerevisiae deletion strains, locus YOR265W, strain rbl2, hits give low values 0.96 | S. cerevisiae deletion strains, locus YOR270C, strain vph1, hits give low values 0.957 | S. cerevisiae deletion strains, locus YOR290C, strain snf2, hits give low values 0.895 | S. cerevisiae deletion strains, locus YOR316C, strain cot1, hits give low values 0.985 | S. cerevisiae deletion strains, locus YPL051W, strain arl3, hits give low values 0.969 | S. cerevisiae deletion strains, locus YPL078C, strain atp4, hits give low values 0.975 | S. cerevisiae deletion strains, locus YPL106C, strain sse1, hits give low values 1.02 | S. cerevisiae deletion strains, locus YPL240C, strain hsp82, hits give low values 0.978 | S. cerevisiae deletion strains, locus YPL241C, strain CIN2, hits give low values 0.996 | S. cerevisiae deletion strains, locus YPL256C, strain CLN2, hits give low values 0.871 | S. cerevisiae deletion strains, locus YPR119W, strain clb2, hits give low values 0.98 | S. cerevisiae deletion strains, locus YPR141C, strain kar3, hits give low values 0.96 | S. cerevisiae deletion strains, locus YPR163C, strain tif3, hits give low values 0.981 | S. cerevisiae deletion strains, locus YPR167C, strain met16, hits give low values 0.977 | S. cerevisiae deletion strains, strain wtn01, hits give low values 0.985 | S. cerevisiae strains, strain wild type, hits give low values 1
